# Laboratory results taken from ChEMBL document CHEMBL1157539, “Thousands of chemical starting points for antimalarial lead identification” (Nature, 2010).
# What was measured:
# Assay type in all cases: functional
# [1] = test system: Plasmodium falciparum; assay: GSK_TCMDC: Inhibition of Plasmodium falciparum 3D7 in whole red blood cells, using parasite LDH activity as an index of growth. Test compounds present at 2uM
# [2] = test system: Plasmodium falciparum; assay: GSK_TCMDC: Inhibition of Plasmodium falciparum Dd2 in whole red blood cells, using parasite LDH activity as an index of growth. Test compounds present at 2uM
# [3] = test system: HepG2; assay: GSK_TCMDC: Percent inhibition of human HepG2 cell line. Test compounds present at 10uM.
SMILES,Inhibition [1] [%],Inhibition [2] [%],Inhibition [3] [%]
COc1cccc(OC)c1CN1CCC(N(C)CCCCCCCCN2CCC(OC(=O)Nc3ccccc3-c3ccccc3)CC2)CC1,99,100,100
FC(F)(F)c1ccc2[nH]c(-c3ccc(-c4ccc(CNCc5ccccc5)cc4)cc3)nc2c1.O=C(O)C(F)(F)F,100,96,22
Cc1nn(CCOC(=O)NC(NCC2COc3ccccc3O2)C(Cl)(Cl)Cl)cc1[N+](=O)[O-] (configuration not stated),99,99,0
COc1ccc(C(=O)NC(c2ccc(Cl)cc2Cl)c2cc(Cl)c3cccnc3c2O)cc1 (configuration not stated),84,48,46
O=C(Nc1ccc(C(F)(F)F)cc1)c1cccc(S(=O)(=O)NC2CCN(CC3CCCCC3)C2)c1.O=C(O)C(F)(F)F (configuration not stated),98,10,32
O=C(O)C(F)(F)F.Oc1ccc(CN2CCC(NCc3cccc(C(F)(F)F)c3)CC2)cc1,100,64,10
O=C(CC(=O)C(F)(F)F)c1ccc2c(c1)OCO2,96,0,44
O=C(NOCCOc1ccccc1)c1ccccc1,98,0,0
N#Cc1cc(C(=O)Nc2ccccc2)c(N)nc1SCC(=O)NC(c1ccccc1)c1cccs1 (configuration not stated),98,100,34
CCOc1ccc2[nH]c(C)cc(=NN=Cc3cccc(F)c3)c2c1,100,23,0
CCOc1cc(C(C)C)ccc1C1CCN(CCCCNC(=O)c2ccc(NC(=O)c3ccc(Cl)cc3)cc2)CC1,100,98,32
CC1(C)N=C(N)N=C(N)N1c1ccc(Oc2ccc(Cl)cc2)c(Cl)c1,97,20,13
CCNC(=O)c1ccc2c(c1)c(C)c(C)n2Cc1ccc(F)cc1,93,91,25
N=C(N)NC(=O)Nc1cc(Br)c(Br)c(Br)c1,100,89,0
COC(=O)c1noc(C)c1I,99,2,5
COc1cc2ccccc2c(CNCCCCCCNCc2c(OC)c(OC)cc3ccccc23)c1OC.CS(=O)(=O)O,95,89,100
O=C(Nc1cccc(C(F)(F)F)c1)c1cccc(S(=O)(=O)NCC2CCCN(Cc3ccccc3)C2)c1.O=C(O)C(F)(F)F (configuration not stated),94,3,17
O=C(Cc1ccc(NC(=O)c2ccc(O)c(-c3ccc(Cl)c(Cl)c3)c2)cc1)NCc1cccc(C(F)(F)F)c1,95,28,0
Cc1sc2cc(Cl)cc(Cl)c2c1S(=O)(=O)Nc1ccc2nccc(N3CCNCC3)c2c1.Cl,100,99,24
COc1cccc(NC(=O)Nc2cc(-c3ccc4[nH]ncc4c3)cc3c2CNC3=O)c1,98,100,3
Cc1ccc(C)c(NC(=O)NCCNc2ccnc(Nc3ccc(F)cc3)n2)c1,97,5,21
COc1ccccc1-c1ccc(CNC(=O)C(CN2CCN(C)CC2)c2ccccc2)cc1 (configuration not stated),90,4,3

SMILES,Inhibition [1] [%],Inhibition [2] [%],Inhibition [3] [%]
COc1ccc2c(c1)[nH]c1c(C=Cc3ccccc3)nccc12.O=[N+]([O-])O,91,6,19
CC(C)NCc1ccc(-c2cccc(NC(=O)c3cccc(Cl)c3)c2)cc1.O=C(O)C(F)(F)F,100,87,24
CN(C)C(=O)CC(=O)NCc1cccc(Cl)c1,99,3,4
COc1ccc(NC(=O)NCC2CCCN(CCCCCNC(=O)/C=C/c3ccc(Cl)c(Cl)c3)C2)c(OC)c1 (configuration not stated),95,0,8
Cc1nc2ccccc2c(O)c1[N+](=O)[O-],88,0,5
CN(C)c1cc(NN=Cc2cc(Cl)ccc2O)nc(N(C)C)n1,98,98,3
O=C(O)C(F)(F)F.OCC1CCN(Cc2cccc(-c3ccc(-c4nc5cc(C(F)(F)F)ccc5[nH]4)s3)c2)CC1,99,90,0
COc1ccc(-c2cccc(NC(=O)c3ccc(C#N)cc3)c2)cc1CN1CCCC1.O=C(O)C(F)(F)F,98,15,30
CCC(c1ccccc1)c1nn2c(-c3cccs3)nnc2s1 (configuration not stated),97,95,10
O=C(c1ccc(O)c(-c2cc(Cl)cc(Cl)c2)c1)N(CCO)CCO,94,62,1
Cc1sc(C)c(C(F)(F)F)c1CNCCCNc1cc(=O)c2ccccc2[nH]1.Cl,96,43,0
CC1(C)CNCc2cc(NC(=O)/C=C/c3ccc(Cl)cc3)ccc21.Cl,82,26,23
Br.CCC(CCON1C(N)=NC(N)=NC1(C)C)c1ccc(Cl)c(Cl)c1 (configuration not stated),94,98,68
Cl.N#Cc1ccc(-c2ccc(C(=O)Nc3ccc4c(c3)CCN(C3CCC3)CC4)nc2)cn1,85,15,24
CCN(CC)CCCN(C(=O)c1cc2c(C)nn(-c3ccccc3)c2s1)c1nc(-c2ccc(OC)cc2)cs1.Cl,89,32,12
CCCCc1ccc2[nH]c(NC(=O)OC)nc2c1 [PARBENDAZOLE],98,1,26
CCc1cc2c(Sc3nc4ccccc4[nH]3)ncnc2s1,97,98,6
CCCN1CCN(Cc2ccc(-c3ccc(-c4nc5ccccc5[nH]4)s3)cc2)CC1,100,93,29
COc1ccc2c(NN=Cc3ccccc3F)ccnc2c1,98,99,15
O=C(NC1CCN(Cc2cccc(C(F)(F)F)c2)CC1)c1ccc(-c2cccc(C(F)(F)F)c2)s1.O=C(O)C(F)(F)F,94,54,36
Cc1cccc2nc(-c3ccc(-c4ccc(CN5CCN(C6CCN(C)CC6)CC5)cc4)s3)[nH]c12.O=C(O)C(F)(F)F,100,100,97
CN(C)CCCN1CCN(Cc2ccc(-c3ccc(-c4nc5ccccc5[nH]4)s3)cc2)CC1,100,100,19

SMILES,Inhibition [1] [%],Inhibition [2] [%],Inhibition [3] [%]
CCCCCCOc1ccc(C(=O)NCCCC2CCCN(CCCCCNC(=O)C=Cc3ccc(Cl)c(Cl)c3)C2)cc1 (configuration not stated),96,12,20
Fc1ccc2c(NN=CC=Cc3ccccc3)ccnc2c1,100,98,0
COc1ccc(F)cc1-c1ccccc1CNC(=O)c1cnn(-c2ccc([N+](=O)[O-])cc2)c1C(F)(F)F,89,75,0
CCC(NC[C@@H](O)[C@H](Cc1ccccc1)NC(=O)c1cc(C2CCCC2)cc(N2CCCC2=O)c1)c1cccc(Cl)c1.Cl (some centres not stated),100,97,7
CC(=O)c1ccccc1OCCSc1nnc(Cc2cccs2)n1C1CCCCC1,87,1,19
Cc1cccc(CN2CCC(CNC(=O)c3cc4c(-c5ccccc5F)nn(C)c4s3)CC2)c1,85,15,18
Cc1cccc(CN2CCC(C(=O)Nc3ccc(-c4nc5ccccc5[nH]4)cc3)CC2)n1,96,3,0
Cc1ccc(-n2c(=O)c3c(n4c(SC(C)C)nnc24)-c2ccccc2CC32CCCCC2)cc1,95,88,8
C=CCc1cc(Cc2cnc(N)nc2N)cc(CCC)c1OC,83,1,3
Fc1cccc(COc2ccc(Nc3ncnc4sc(C#C[C@H]5CC[C@H](CN6CCOCC6)N5)cc34)cc2Cl)c1,92,23,16
O=C(O)C(F)(F)F.O=C1OC(c2ccccc2)(c2ccccc2)CN1CC1CCN(Cc2ccc(O)c(Cl)c2)CC1,98,90,26
CCN1CCc2c1cc(C(=O)N[C@@H](Cc1ccccc1)[C@H](O)CNC(C)(C)c1cccc(C(F)(F)F)c1)cc2N1CCCCS1(=O)=O,100,99,6
COc1ccc(C(=O)N2CCC3(CC2)C(=O)N(CC(=O)NCC2CCCCC2)CN3c2ccccc2)c(OC)c1,100,99,6
COc1ccc2nc(N(CCCn3ccnc3)C(=O)C=Cc3cccs3)sc2c1.Cl,92,26,8
CS(=O)(=O)N(CC(O)Cn1c2ccc(Cl)cc2c2cc(Cl)ccc21)c1ccccc1 (configuration not stated),100,98,2
COc1ccccc1C1CC(c2ccccc2)=NN1C(=O)c1ccccc1 (configuration not stated),100,93,13
COCCN1CCC(CN(C)CC(C)(C)c2nc(-c3ccc(Cl)c(O)c3)c(-c3ccncc3)[nH]2)CC1.Cl,94,10,0
CCOC(=O)c1ccc(-n2c(C)cc(C=C3SC(=Nc4ccccc4)N(C4CCCC4)C3=O)c2C)cc1,98,61,2
CC(C)c1ccc(C(NC(=O)C2CCCCC2)c2ccc3cccnc3c2O)cc1 (configuration not stated),89,70,46
O=C(Nc1ccc(-c2cccc(-c3nc4cc(C(F)(F)F)ccc4[nH]3)c2)cc1)c1ccncc1,100,23,63
